# Source: PubChem BioAssay (NCATS)
# Several values for one entry are separate records, joined by “and”; a condition that tells them apart may be missing. Equal values may be shown once. Inconclusive results are not listed. Where a call stands in place of a potency, no number is given. Activity calls are given as the source filed them. Unless noted, calls follow the shape of the full dose curve. Numbered stars: 1 amine (or outer) side, 2 acyl side, 3 side chain; on linkers, the order of the positions; unused ones are H or OH. Bridge positions count the residues as written; N and C are the ends. Square brackets hold non-standard residues; d marks the D form. Peptide text beside a SMILES is read from it. I, II: the chains in the order shown. Actinocin(9to1) = Cc1c2oc3c(C)ccc(C(=O)[*:1])c3nc-2c(C(=O)[*:2])c(N)c1=O; NMeV = CN[C@H](C(=O)O)C(C)C; Sar = CNCC(=O)O
# Experiments:
# [1] = target: Peroxisome proliferator-activated receptor gamma (Homo sapiens) (UniProt P37231); test: qHTS assay for small molecule agonists of peroxisome proliferator-activated receptor gamma signaling (AID 588536; active = well fitted curve in the direction sought with a large enough effect in the signal ratio, with a control signal flat, not every such curve was filed as active; the % refers to the signal ratio); settings: HEK293 PPARg-UAS-bla, beta-lactamase ratio, 16 h, percent of rosiglitazone response, DMSO as zero; series mostly up to 76.7 µM
# In short: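 Compound treatment: 16 h, 37 C, HEK293 GeneBLAzer cells. Detection: CCF4, 2 h RT. Values: Hill-fit EC50, efficacy as % of 2 uM rosiglitazone.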
# [2] = target: Vitamin D3 receptor (Homo sapiens) (UniProt P11473); test: qHTS assay for small molecule antagonists of vitamin D receptor signaling (AID 588541); settings: HEK293T VDR-UAS-bla, beta-lactamase ratio, antagonist mode; series mostly up to 76.7 µM;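 also: receptor activated by calcitriol during compound treatment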
# In short: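 VDR-UAS-bla HEK293T cells (2000/well, 2% charcoal-stripped FBS) were treated with titrated compounds plus 1-alpha,25-dihydroxyvitamin D3 (50 nM or 3 nM final) for 16 h at 37 C. CCF4 beta-lactamase fluorescence was read; Hill fits gave IC50.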
# [3] = target: Vitamin D3 receptor (Homo sapiens) (UniProt P11473); test: qHTS assay for small molecule agonists of vitamin D receptor signaling (AID 588543); settings: HEK293T VDR-UAS-bla, beta-lactamase ratio, 16 h; series mostly up to 76.8 µM
# In short: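 VDR-UAS-bla HEK293T cells, 2000/well, 2% charcoal-stripped FBS; compound titration 16 h at 37 C; CCF4 beta-lactamase ratio read. Normalized to 50 nM 1-alpha,25-dihydroxyvitamin D3 (100%) and DMSO; Hill fit gives EC50, efficacy.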
# [4] = target: Peroxisome proliferator-activated receptor gamma (Homo sapiens) (UniProt P37231); test: qHTS assay for small molecule antagonists of peroxisome proliferator-activated receptor gamma signaling (AID 588537; active = well fitted inhibition curve with a large enough effect in the signal ratio, with a control signal flat, not every such curve was filed as active; the % refers to the signal ratio; also: potency is read from the fitted curve at half-maximal effect); settings: HEK293 PPARg-UAS-bla, beta-lactamase ratio, antagonist mode; series mostly up to 76.8 µM
# In short: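 HEK293 cells, PPAR-gamma-UAS-bla, 3000/well. Pre-incubation 6-6.5 h, 37 C. Compound titration with rosiglitazone 50 nM final, 16 h. CCF4 dye, 2 h RT, dual-emission fluorescence.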
# [5] = qHTS assay for small molecule agonists of retinoid X receptor alpha signaling (AID 588544); settings: HEK293T RXRa-UAS-bla, beta-lactamase reporter, 18 h; 530 nm emission
# [6] = target: Bile acid receptor (Homo sapiens) (UniProt Q96RI1); test: qHTS assay for small molecule antagonists of farnesoid X receptor signaling (AID 588526); settings: HEK293T FXR-UAS-bla, beta-lactamase ratio, antagonist mode; series mostly up to 76.7 µM
# In short: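 Concentration-response titrations were fitted to the Hill equation for half-maximal inhibition and maximal response, with data normalised to 50 uM chenodeoxycholic acid and DMSO control wells. Cells: FXR-UAS-bla HEK293T, dialyzed FBS.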
# [7] = target: Glucocorticoid receptor (Homo sapiens) (UniProt P04150); test: qHTS assay for small molecule agonists of glucocorticoid receptor signaling (AID 588532; active = well fitted curve in the direction sought with a large enough effect in the signal ratio, with a control signal flat; the % refers to the signal ratio); settings: HeLa MMTV-bla, beta-lactamase ratio, agonist, 18 h; stronger effect = higher value; percent of dexamethasone control, DMSO zero
# In short: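 Stimulation of a glucocorticoid response element-driven beta-lactamase gene was measured in HeLa cells. Responses were scaled between DMSO basal and 0.1 uM dexamethasone, then fitted for half-maximal stimulation.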
# [8] = qHTS assay for small molecule antagonists of peroxisome proliferator-activated receptor delta signaling (AID 588535; active = well fitted inhibition curve with a large enough effect in the signal ratio, with a control signal flat, not every such curve was filed as active; the % refers to the signal ratio;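 as to max response: cells co-treated with a PPAR-delta agonist as stimulator during compound exposure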); settings: HEK293T PPARd-UAS-bla, beta-lactamase FRET ratio, 18 h; 460 nm channel
# In short: (§1)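 Compounds tested in titration on PPAR-delta-UAS-bla HEK293T cells grown in charcoal/dextran-stripped serum (2%); beta-lactamase activity read via CCF4 emission at 460 and 530 nm.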
# [9] = target: Peroxisome proliferator-activated receptor delta (Homo sapiens) (UniProt Q03181); test: as above; settings: HEK293T PPARd-UAS-bla, beta-lactamase FRET ratio, 18 h; series mostly up to 76.7 µM
# In short: as §1
# [10] = target: Glucocorticoid receptor (Homo sapiens) (UniProt P04150); test: qHTS assay for small molecule antagonists of glucocorticoid receptor signaling (AID 588533; active = well fitted inhibition curve with a large enough effect in the signal ratio, with a control signal flat, not every such curve was filed as active; the % refers to the signal ratio;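 also: cells stimulated with 2 nM dexamethasone as agonist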; also: potency is read from the fitted curve at half-maximal effect); settings: HeLa MMTV-bla, GRE beta-lactamase ratio, antagonist mode, 18 h; series mostly up to 76.8 µM
# In short: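 Antagonist-mode qHTS: compound titrations added to GRE-bla HeLa cells, then dexamethasone 2 nM final; 18 h, 37 C. CCF4 FRET fluorescence normalized to dexamethasone and DMSO; IC50 from Hill fit.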
# Sequence of Glucocorticoid receptor (Homo sapiens) (P04150 whole entry, looked up): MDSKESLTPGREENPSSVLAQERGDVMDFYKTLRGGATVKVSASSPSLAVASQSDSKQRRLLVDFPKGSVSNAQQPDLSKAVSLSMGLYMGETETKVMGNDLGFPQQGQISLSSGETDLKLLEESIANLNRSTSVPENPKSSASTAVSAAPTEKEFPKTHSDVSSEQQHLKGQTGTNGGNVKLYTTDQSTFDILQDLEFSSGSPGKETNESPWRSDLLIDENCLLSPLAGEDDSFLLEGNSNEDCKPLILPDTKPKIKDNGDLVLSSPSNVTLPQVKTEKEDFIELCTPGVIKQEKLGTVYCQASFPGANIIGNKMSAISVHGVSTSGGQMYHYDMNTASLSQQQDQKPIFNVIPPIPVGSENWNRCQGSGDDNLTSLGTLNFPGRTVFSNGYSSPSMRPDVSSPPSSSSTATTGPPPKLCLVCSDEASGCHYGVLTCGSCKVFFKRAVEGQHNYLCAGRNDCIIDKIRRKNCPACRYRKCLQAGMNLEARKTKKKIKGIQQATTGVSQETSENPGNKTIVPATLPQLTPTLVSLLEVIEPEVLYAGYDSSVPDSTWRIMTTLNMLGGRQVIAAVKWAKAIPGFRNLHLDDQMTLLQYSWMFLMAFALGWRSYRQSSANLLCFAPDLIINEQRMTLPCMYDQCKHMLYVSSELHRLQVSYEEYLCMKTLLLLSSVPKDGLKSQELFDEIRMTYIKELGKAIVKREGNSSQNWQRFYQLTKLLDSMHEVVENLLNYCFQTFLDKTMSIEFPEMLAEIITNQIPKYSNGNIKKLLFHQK
# Sequence of Peroxisome proliferator-activated receptor gamma (Homo sapiens) (P37231 whole entry, looked up): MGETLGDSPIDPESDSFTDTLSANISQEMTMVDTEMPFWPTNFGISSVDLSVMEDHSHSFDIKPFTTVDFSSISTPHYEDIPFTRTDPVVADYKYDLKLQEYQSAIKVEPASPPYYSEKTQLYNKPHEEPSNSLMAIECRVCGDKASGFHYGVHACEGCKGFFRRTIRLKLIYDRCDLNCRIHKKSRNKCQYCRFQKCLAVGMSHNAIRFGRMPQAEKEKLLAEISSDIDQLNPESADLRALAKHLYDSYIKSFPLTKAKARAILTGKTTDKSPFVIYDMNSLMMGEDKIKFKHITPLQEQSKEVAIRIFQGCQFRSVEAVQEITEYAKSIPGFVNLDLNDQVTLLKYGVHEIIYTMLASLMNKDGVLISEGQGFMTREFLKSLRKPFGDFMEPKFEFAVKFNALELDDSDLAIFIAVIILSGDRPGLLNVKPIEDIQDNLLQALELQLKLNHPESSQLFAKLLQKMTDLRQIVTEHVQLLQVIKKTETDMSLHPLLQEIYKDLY
# Sequence of Peroxisome proliferator-activated receptor delta (Homo sapiens) (Q03181 whole entry, looked up): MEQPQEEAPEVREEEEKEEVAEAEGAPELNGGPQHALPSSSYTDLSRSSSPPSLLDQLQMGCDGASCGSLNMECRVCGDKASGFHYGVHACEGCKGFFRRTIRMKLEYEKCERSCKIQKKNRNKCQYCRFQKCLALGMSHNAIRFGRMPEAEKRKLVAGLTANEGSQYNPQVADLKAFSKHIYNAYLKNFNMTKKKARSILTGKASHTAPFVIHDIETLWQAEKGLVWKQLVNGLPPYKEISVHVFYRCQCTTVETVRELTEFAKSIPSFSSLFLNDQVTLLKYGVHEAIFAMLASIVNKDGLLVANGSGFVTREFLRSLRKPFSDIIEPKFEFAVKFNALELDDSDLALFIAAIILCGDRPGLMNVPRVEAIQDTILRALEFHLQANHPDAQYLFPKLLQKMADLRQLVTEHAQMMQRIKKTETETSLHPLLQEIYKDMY
# Sequence of Bile acid receptor (Homo sapiens) (Q96RI1 whole entry, looked up): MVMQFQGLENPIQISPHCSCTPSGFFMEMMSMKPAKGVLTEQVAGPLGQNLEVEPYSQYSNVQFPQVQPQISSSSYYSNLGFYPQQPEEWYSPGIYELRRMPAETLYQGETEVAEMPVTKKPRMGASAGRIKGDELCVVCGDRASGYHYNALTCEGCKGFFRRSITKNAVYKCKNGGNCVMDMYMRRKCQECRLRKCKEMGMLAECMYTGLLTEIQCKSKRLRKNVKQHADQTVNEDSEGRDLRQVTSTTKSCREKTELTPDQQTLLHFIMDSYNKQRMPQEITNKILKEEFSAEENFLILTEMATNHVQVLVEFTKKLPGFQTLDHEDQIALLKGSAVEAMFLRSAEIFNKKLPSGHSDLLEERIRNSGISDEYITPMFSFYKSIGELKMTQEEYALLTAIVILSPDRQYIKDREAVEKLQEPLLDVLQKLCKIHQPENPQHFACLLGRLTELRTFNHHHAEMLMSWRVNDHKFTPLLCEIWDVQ
smiles,measurement,setting,value
CC(=O)Oc1ccc(C(c2ccc(OC(C)=O)cc2)c2ccccn2)cc1,outcome,[1],inactive
same,Potency,[2],inactive
same,outcome,[3],inactive
Oc1c(Cl)cc(Cl)cc1Sc1cc(Cl)cc(Cl)c1O,outcome,[3],inactive
O=C1OC(c2ccc(O)cc2)(c2ccc(O)cc2)c2ccccc21,Potency,[4],39.8 µM (active)
same,Potency,[2],inactive
same,outcome,[3],inactive
same,max response,[5],14.6% and 3.81%
CN(C)/N=N/c1nc[nH]c1C(N)=O,Potency,[6],inactive
same,activation,[7],-5.55% (inactive)
same,max response,[8],24%
same,Potency,[9],inactive
same,outcome,[1],inactive
same,Potency,[4],inactive
same,max response,[5],27.5%
O=C(O)CCCCC(=O)O,Potency,[6],inactive
same,activation,[7],6.23% (inactive)
same,Potency,[10],inactive
same,outcome,[1],inactive
same,Potency,[4],inactive
same,Potency,[2],inactive
same,outcome,[3],inactive
same,max response,[5],-28.1%
CC(C)(C)CC(C)(C)c1ccc(OCCOCC[N+](C)(C)Cc2ccccc2)cc1,outcome,[1],inactive
same,outcome,[3],inactive
C[C@H]1C[C@H]2[C@@H]3CCC4=CC(=O)C=C[C@]4(C)[C@@]3(Cl)[C@@H](O)C[C@]2(C)[C@@]1(O)C(=O)CO,Potency,[10],inactive
same,outcome,[1],inactive
same,Potency,[4],inactive
same,Potency,[2],inactive
same,outcome,[3],inactive
NC(=NCCCCCCN=C(N)/N=C(\N)Nc1ccc(Cl)cc1)/N=C(\N)Nc1ccc(Cl)cc1,activation,[7],-3.44% (inactive) and 1.22% (inactive)
same,Potency,[4],inactive
CN(C)C(=S)SC(=S)N(C)C,Potency,[6],inactive
same,Potency,[10],inactive
same,max response,[8],6.78%
same,Potency,[9],inactive
same,outcome,[1],inactive
same,Potency,[4],inactive
same,Potency,[2],inactive
same,outcome,[3],inactive
same,max response,[5],0.136%
CC(C)(Oc1ccc(Cl)cc1)C(=O)O,Potency,[10],inactive
same,outcome,[1],inactive
same,Potency,[4],inactive
same,Potency,[2],inactive
same,outcome,[3],inactive
same,max response,[5],-16.7%
COC1=CC(=O)C[C@@H](C)[C@]12Oc1c(Cl)c(OC)cc(OC)c1C2=O,activation,[7],-8.46% (inactive)
same,outcome,[3],inactive
"Cc1c2oc3c(C)ccc(C(=O)N[C@@H]4C(=O)N[C@H](C(C)C)C(=O)N5CCC[C@H]5C(=O)N(C)CC(=O)N(C)[C@@H](C(C)C)C(=O)O[C@@H]4C)c3nc-2c(C(=O)N[C@@H]2C(=O)N[C@H](C(C)C)C(=O)N3CCC[C@H]3C(=O)N(C)CC(=O)N(C)[C@@H](C(C)C)C(=O)O[C@@H]2C)c(N)c1=O (I: T[dV]P[Sar][NMeV] / II: T[dV]P[Sar][NMeV]; ester I:1-I:C, II:1-II:C; linker I:N-II:N via Actinocin(9to1))",Potency,[10],126 nM (active) and 112 nM (active)
same,outcome,[3],inactive
CC(O)(P(=O)(O)O)P(=O)(O)O,Potency,[4],inactive
same,max response,[5],-19.3%
Nc1ccc(C(=O)O)cc1,Potency,[6],inactive
same,activation,[7],-1.78% (inactive)
same,Potency,[10],inactive
same,max response,[8],41.6%
same,Potency,[9],inactive
same,outcome,[1],inactive
same,Potency,[4],inactive
same,max response,[5],0.621%
Oc1ccc(Cl)cc1Sc1cc(Cl)ccc1O,outcome,[1],inactive
same,Potency,[2],inactive
same,outcome,[3],inactive
